A short description of experiment [1]: High-throughput drug toxicity screening in the BPDCN cell line Cal-1 (AID 1224825; call rule not given here). To be noted: Cal-1 BPDCN cell viability, qHTS; at 45.8 µM (top of the series) unless noted. Summed up:
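Exponentially growing Cal-1 cells, 500 per well in phenol red-free RPMI with 10% FBS, were exposed to compounds for 48 h at 37 °C, 5% CO2. Viability was read by CellTiter-Glo luminescence and normalised to DMSO (100%) and 9.2 uM bortezomib (0%).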
For orientation: Quantitative high-throughput screening tests each substance at several concentrations.

A short description of experiment [2]: qHTS assay for measurement of the activity of small molecule inhibitors on Zika virus induced Caspase-3 activity in human iPSC derived neural progenitor cells (hNPCs) (AID 1224857). Note: % of control where 0% means no effect; nearly all actives have a fitted effect of over 65% in size. The procedure, abridged: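 Values are percent inhibition of virus-induced caspase-3/7 signal, scaled between uninfected cells and ZIKV-infected cells. Infection used 2 FFU/cell for 6 h after 1 h compound exposure.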

Experiment [3] can be described thus: qHTS assay for measurement of the activity of small molecule inhibitors on Zika virus induced Caspase-3 activity in human astrocytoma cells (AID 1224859).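 Note: plate controls were ZIKV-infected untreated cells for no effect and uninfected cells for full effect.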 Summed up:
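Compound added 1 h pre-infection; ZIKV 2 FFU/cell on SNB-19 cells, 6 h, 37 C/5% CO2. Caspase-Glo 3/7 luminescence; values as % inhibition of ZIKV-induced caspase activity.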

Experiment [4] in a line: qHTS Screen of the MIPE 4.0 Collection Against Ewings Sarcoma (RDES) (AID 1259252).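 Note: 100% = DMSO-treated cells and 0% = medium-only wells without cells; nearly all actives have a fitted effect of over 35% in size.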 Summed up:
(§1)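 Compound titrations go onto adherent log-phase cells 4 h after seeding, incubate 48 h at 37C, then CellTiter-Glo luminescence reports viability relative to DMSO and cell-free controls.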

Experiment [5] is described as follows: qHTS assay to identify small molecule inhibitors of chordoma cells - UCH-1 (AID 1259355). Note: % is set by controls: 0 for no effect and ±100 for the full control effect; nearly all actives have a fitted effect of over 55% in size. Summed up:
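Luminescent ATP read-out (CellTiter-Glo, 30min at room temperature) measured viability of UCH-1 cells exposed for 48hr to test drugs at 15 concentrations, co-dosed with a five-agent combination of auranofin, camptothecin, doxorubicin, rubitecan and topotecan.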

The nature of experiment [6]: qHTS assay to identify small molecule inhibitors of chordoma cells - UCH-2 (AID 1259356). Note: % is set by controls: 0 for no effect and ±100 for the full control effect.
The nature of experiment [7]: NS1 protein of Zika virus - qHTS assay to identify small molecule inhibitors in human HEK 293 cells (AID 1347053). Note: nearly all actives have a fitted effect of over 55% in size. Note: potency is the fitted concentration of half-maximal effect. The procedure, abridged: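 HEK 293; 20 h pre-culture, 37 C/5% CO2; cpd 1 h pre-infection; ZIKV MR766, MOI = 0.5, 24 h, 37 C; TR-FRET NS1 readout (two anti-NS1 Abs); norm. to no-virus vs infected.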
Experiment [8] in a line: qHTS Screen of the MIPE 4.0 Collection Against Ewings Sarcoma (EW8) (AID 1259255).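 For viability: 100% = DMSO-treated cells and 0% = medium-only wells without cells.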 Note: nearly all actives have a fitted effect of over 35% in size. Note: potency is the fitted concentration of half-maximal effect. The procedure, abridged:
as §1

Experiment [9] in a line: qHTS Screen of the MIPE 4.0 Collection Against Ewings Sarcoma (TC32) (AID 1259256). Note: nearly all actives have a fitted effect of over 45% in size. Note: potency is the fitted concentration of half-maximal effect. The procedure, abridged: as §1
Experiment [10] can be described thus: Identifying Small Molecule Inhibitors of Pancreatic Cancer Stem Cells (SN12C, Adherent) (AID 1259358).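 Note: potency is the fitted concentration of half-maximal effect; cell survival measured after 48 h of compound exposure.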 Summed up: (§2)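 Viability is scored by CellTiter-Glo luminescence 48 h after dosing, expressed as percent activity against vehicle and no-cell references. Spheroid formats rely on cells cultured 14 days in stem cell media beforehand.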
The nature of experiment [11]: Identifying Small Molecule Inhibitors of Pancreatic Cancer Stem Cells (A278, Adherent) (AID 1259361). Note: nearly all actives have a fitted effect of over 35% in size. The procedure, abridged: as §2
Experiment [12] can be described thus: Identifying Small Molecule Inhibitors of Pancreatic Cancer Stem Cells (Panc1, Adherent) (AID 1259362). Note: potency is the fitted concentration of half-maximal effect. To be noted: Potency: viability. The procedure, abridged: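 Pre-formed 14-day tumor spheroids or adherent cells dosed and incubated 48 h, 37C, 5% CO2. Viability assessed by CellTiter-Glo.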
The nature of experiment [13]: P-glycoprotein substrates identified in KB-8-5-11 adenocarcinoma cell line, qHTS therapeutic library screen (AID 1346987). Note: % is set by controls: 0 for no effect and ±100 for the full control effect; nearly all actives have a fitted effect of over 65% in size. Summed up: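 P-gp-mediated resistance screen: KB-8-5-11 cells treated 72 h with compounds in dose-response. CellTiter-Glo viability.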
Experiment [14] is described as follows: qHTS Screen of the MIPE 4.0 Collection Against Ewings Sarcoma (TC71) (AID 1259253). Note: nearly all actives have a fitted effect of over 40% in size. Note: potency is the fitted concentration of half-maximal effect. Summed up:
as §1

For experiment [15], the target named is Atrial natriuretic peptide receptor 1 (Homo sapiens) (UniProt P16066). The experiment in a line: Natriuretic polypeptide receptor (hNpr1) antagonism - Pilot screen (AID 1347049; calls by dose curve;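 note: agonist-evoked cGMP luminescence read 20 min after hNppA addition; % is set by controls: 0 for no effect and ±100 for the full control effect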). The procedure, abridged: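 HEK293 cells co-expressing hNpr1 and the GloSensor pGS-40F cGMP luciferase sensor were preloaded with 2% GloSensor reagent for 2 h. Compounds were added for 30 min at room temperature, then cells were stimulated with 0.1 nM hNppA for 20 min before luminescence readout.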

In experiment [16] the target is Tyrosine-protein phosphatase non-receptor type substrate 1 (Homo sapiens) + Leukocyte surface antigen CD47 (Homo sapiens) (UniProt P78324+Q08722). The experiment in a line: CD47-SIRPalpha protein protein interaction - LANCE assay qHTS validation (AID 1347057; active = well fitted curve in the direction sought with a large enough effect in the signal ratio, with a control signal flat, not every such curve was filed as active; the % refers to the signal ratio; note: 0% is about no effect). Summed up:
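First, His-tagged CD47 and Eu-labelled anti-His antibody met the compound for 30 min; next, site-specifically biotinylated SIRPalpha was added for 30 min; finally streptavidin-APC was added before reading the TR-FRET ratio.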

Experiment [17] in a line: P-glycoprotein substrates identified in KB-3-1 adenocarcinoma cell line, qHTS therapeutic library screen (AID 1346986). Note: nearly all actives have a fitted effect of over 60% in size. The procedure, abridged:
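KB-3-1 parental cells and P-gp-overexpressing KB-8-5-11 (colchicine omitted during assay) plated at 500 cells/well, dosed in dose-response, incubated 72 h at 37 degree C. CellTiter-Glo luminescence read; KB-8-5-11 also tested with tariquidar.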

Results filed as inconclusive are left out. The source made the active and inactive calls. Unless noted, calls come from the whole dose curve; as a rule, active = well fitted curve in the direction sought with a large enough effect; inconclusive = small, poorly fitted or top-dose-only effect, or another doubt; inactive = no such curve, though single readings can be large; an effect the other way counts as inactive or inconclusive.

Sequence of Tyrosine-protein phosphatase non-receptor type substrate 1 (Homo sapiens) + Leukocyte surface antigen CD47 (Homo sapiens) (P78324 whole entry, looked up): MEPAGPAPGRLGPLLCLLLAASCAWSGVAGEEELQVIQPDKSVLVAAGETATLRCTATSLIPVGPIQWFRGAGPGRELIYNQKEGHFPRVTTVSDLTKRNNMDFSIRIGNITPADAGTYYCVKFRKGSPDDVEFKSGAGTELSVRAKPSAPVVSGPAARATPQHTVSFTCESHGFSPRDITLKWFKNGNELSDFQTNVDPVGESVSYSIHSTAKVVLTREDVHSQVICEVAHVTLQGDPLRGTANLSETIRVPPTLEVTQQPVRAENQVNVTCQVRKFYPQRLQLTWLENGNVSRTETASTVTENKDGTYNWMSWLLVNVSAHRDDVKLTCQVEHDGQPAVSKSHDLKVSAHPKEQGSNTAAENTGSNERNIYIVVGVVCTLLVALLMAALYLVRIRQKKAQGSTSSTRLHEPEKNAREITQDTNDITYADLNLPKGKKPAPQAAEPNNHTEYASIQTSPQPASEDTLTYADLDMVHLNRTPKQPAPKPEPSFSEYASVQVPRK
Sequence of Tyrosine-protein phosphatase non-receptor type substrate 1 (Homo sapiens) + Leukocyte surface antigen CD47 (Homo sapiens) (Q08722 whole entry, looked up): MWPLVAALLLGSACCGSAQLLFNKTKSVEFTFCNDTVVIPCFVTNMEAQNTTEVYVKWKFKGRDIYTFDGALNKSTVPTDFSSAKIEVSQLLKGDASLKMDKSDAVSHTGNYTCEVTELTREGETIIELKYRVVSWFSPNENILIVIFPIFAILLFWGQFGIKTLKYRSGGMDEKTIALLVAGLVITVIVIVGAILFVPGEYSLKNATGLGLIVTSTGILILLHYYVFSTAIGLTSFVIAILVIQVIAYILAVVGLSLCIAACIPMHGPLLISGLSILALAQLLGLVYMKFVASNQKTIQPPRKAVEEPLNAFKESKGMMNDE
Sequence of Atrial natriuretic peptide receptor 1 (Homo sapiens) (P16066 whole entry, looked up): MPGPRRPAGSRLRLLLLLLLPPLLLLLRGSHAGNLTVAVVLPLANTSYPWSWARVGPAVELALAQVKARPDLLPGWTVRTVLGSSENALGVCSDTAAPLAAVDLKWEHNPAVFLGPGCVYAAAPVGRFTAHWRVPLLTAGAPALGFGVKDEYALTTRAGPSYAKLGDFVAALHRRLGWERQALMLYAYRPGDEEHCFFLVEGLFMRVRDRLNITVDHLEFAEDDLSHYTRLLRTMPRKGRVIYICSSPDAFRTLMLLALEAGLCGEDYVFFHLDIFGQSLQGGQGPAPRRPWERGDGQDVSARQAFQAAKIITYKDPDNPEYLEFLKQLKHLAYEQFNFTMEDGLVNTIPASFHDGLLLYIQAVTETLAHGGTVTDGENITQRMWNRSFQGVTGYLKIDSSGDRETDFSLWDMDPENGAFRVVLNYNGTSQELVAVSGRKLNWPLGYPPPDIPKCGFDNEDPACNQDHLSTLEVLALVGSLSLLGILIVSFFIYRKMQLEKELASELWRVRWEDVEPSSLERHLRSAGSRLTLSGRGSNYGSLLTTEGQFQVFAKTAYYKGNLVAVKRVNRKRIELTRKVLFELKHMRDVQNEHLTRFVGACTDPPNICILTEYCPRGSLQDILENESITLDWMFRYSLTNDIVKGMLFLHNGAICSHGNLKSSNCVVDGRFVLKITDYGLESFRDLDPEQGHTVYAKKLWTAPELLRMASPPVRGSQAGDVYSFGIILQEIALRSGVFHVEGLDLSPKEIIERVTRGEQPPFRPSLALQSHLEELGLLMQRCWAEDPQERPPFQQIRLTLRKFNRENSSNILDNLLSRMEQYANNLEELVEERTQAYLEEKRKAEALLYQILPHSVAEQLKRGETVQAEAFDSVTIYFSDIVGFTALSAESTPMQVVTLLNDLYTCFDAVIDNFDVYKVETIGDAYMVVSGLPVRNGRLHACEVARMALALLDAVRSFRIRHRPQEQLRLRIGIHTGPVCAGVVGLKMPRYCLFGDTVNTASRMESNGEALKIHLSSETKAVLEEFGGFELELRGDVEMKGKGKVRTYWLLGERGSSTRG

On to `CC(=O)NC[C@H]1CN(c2ccc(N3CCOCC3)c(F)c2)C(=O)O1`, for which, in [1], the viability (% of control) was 105%. Further, the Potency result in [2], in experiment [3], in experiment [4], in experiment [5], in [6] and in experiment [7] was “inactive” each time.
`S=c1nc[nH]c2nc[nH]c12`: the viability (% of control) in experiment [1] came out at 89.6%. Also, the Potency entry in [2], in experiment [3] and in experiment [6] was “inactive” throughout. Also, the Potency in experiment [8] was 2.64 µM (active); in experiment [9] it was 3.32 µM (active); in [10], 38.2 µM (active); in [12], 5.4 µM (active); in experiment [7] it was 14.8 µM (active). For the same compound, in [11], the IC50 (viability decrease) is 1.71 µM (active).
On to `O=C(O)c1cn(-c2ccc(F)cc2)c2cc(N3CCNCC3)c(F)cc2c1=O`, for which the viability (% of control) in [1] worked out at 79.5%. Further, the Potency result in experiment [2], in experiment [3], in experiment [9], in experiment [5], in [6] and in [13] was “inactive” in each case.
For the compound `CN(C)CCCC1(c2ccc(F)cc2)OCc2cc(C#N)ccc21` (configuration not stated), the viability (% of control) in experiment [1] worked out at 99.6%. The Potency entry in [2], in experiment [3], in experiment [8], in [13], in experiment [15] and in experiment [7] was “inactive” each time. Besides, the values for the Potency in [14] and in experiment [9] were 14.8 µM (active) and 16.6 µM (active), respectively. In experiment [16], the outcome was inactive.
Turning to `CC1Cc2ccccc2N1NC(=O)c1ccc(Cl)c(S(N)(=O)=O)c1` (configuration not stated), the viability (% of control) in [1] was determined as 104%. For the same compound, the Potency entry in experiment [2], in [3], in experiment [6] and in experiment [7] was “inactive” in each case. Also, the Potency in [14] is 20.9 µM (active).
With `Cc1ccc(C)c(OCCCC(C)(C)C(=O)O)c1`, in experiment [1], the viability (% of control) was 51%. The Potency result in [2], in experiment [3], in [5], in experiment [6], in experiment [13] and in experiment [7] was “inactive” throughout.
Consider `N[C@@H](Cc1cc(I)c(Oc2cc(I)c(O)c(I)c2)c(I)c1)C(=O)O`, for which the viability (% of control) in experiment [1] worked out at 123%. The Potency result in experiment [2], in experiment [4], in experiment [8], in [5], in experiment [6] and in experiment [17] was “inactive” throughout. The Potency result in experiment [7] was “inactive”. In addition, in [9], the Potency is 3.72 µM (active).
As to `O=C(NCC1CCCCN1)c1cc(OCC(F)(F)F)ccc1OCC(F)(F)F` (configuration not stated), in experiment [1], the viability (% of control) came out at 12.9%. Further, the Potency result in experiment [2], in [8], in experiment [6] and in experiment [7] was “inactive” throughout.
For the compound `CCCCC(CC)COC(=O)C(C#N)=C(c1ccccc1)c1ccccc1` (configuration not stated), the viability (% of control) in [1] was found to be 112%. Besides, the Potency entry in experiment [2], in experiment [4], in experiment [14], in experiment [8], in [9] and in [5] was “inactive” in each case. Also, the Potency result in experiment [6] and in [17] was “inactive” throughout.
In the case of `O=C1c2ccccc2-c2n[nH]c3cccc1c23`, in experiment [1], the viability (% of control) was 3.95%. In addition, the Potency entry in [2], in experiment [5], in experiment [6] and in experiment [7] was “inactive” in each case. For the same compound, the Potency in experiment [9] is 18.7 µM (active).
Consider `Cc1cc(=O)oc2cc(O)ccc12`, for which the viability (% of control) in experiment [1] amounted to 104%. Also, the Potency result in experiment [2], in experiment [8], in experiment [9], in experiment [5], in [6] and in experiment [7] was “inactive” throughout.
Take `CN1CCC(=C2c3ccccc3CCc3sccc32)CC1`: in experiment [1], the viability (% of control) came out at 69%. Moreover, the Potency entry in [2], in experiment [3], in [5], in experiment [6] and in experiment [7] was “inactive” each time.
As to `Clc1ccc(C(Cn2ccnc2)OCc2ccc(Sc3ccccc3)cc2)c(Cl)c1` (configuration not stated), the viability (% of control) in experiment [1] was determined as 100%. In addition, the Potency result in [2] and in experiment [7] was “inactive” in each case.
